# Data taken from ChEMBL document CHEMBL1961873, “Compounds: GSK PKIS; Assays: Nanosyn kinase panel” (2012).
# Columns and labels:
# [1] = system: Epidermal growth factor receptor (Homo sapiens), P00533 [T790M]; details: at 1 µM
# [2] = system: Epidermal growth factor receptor (Homo sapiens), P00533 [L858R,T790M]; details: at 0.1 µM
# [3] = system: Epidermal growth factor receptor (Homo sapiens), P00533 [L858R,T790M]; details: at 1 µM
# [4] = target: Ephrin type-A receptor 2 (Homo sapiens) (UniProt P29317); details: at 0.1 µM
# [5] = target: Ephrin type-A receptor 2 (Homo sapiens) (UniProt P29317); details: at 1 µM
# [6] = target: T1, Ephrin type-A receptor 3 (Homo sapiens) (UniProt P29320); details: at 0.1 µM
# T1 sequence (whole entry): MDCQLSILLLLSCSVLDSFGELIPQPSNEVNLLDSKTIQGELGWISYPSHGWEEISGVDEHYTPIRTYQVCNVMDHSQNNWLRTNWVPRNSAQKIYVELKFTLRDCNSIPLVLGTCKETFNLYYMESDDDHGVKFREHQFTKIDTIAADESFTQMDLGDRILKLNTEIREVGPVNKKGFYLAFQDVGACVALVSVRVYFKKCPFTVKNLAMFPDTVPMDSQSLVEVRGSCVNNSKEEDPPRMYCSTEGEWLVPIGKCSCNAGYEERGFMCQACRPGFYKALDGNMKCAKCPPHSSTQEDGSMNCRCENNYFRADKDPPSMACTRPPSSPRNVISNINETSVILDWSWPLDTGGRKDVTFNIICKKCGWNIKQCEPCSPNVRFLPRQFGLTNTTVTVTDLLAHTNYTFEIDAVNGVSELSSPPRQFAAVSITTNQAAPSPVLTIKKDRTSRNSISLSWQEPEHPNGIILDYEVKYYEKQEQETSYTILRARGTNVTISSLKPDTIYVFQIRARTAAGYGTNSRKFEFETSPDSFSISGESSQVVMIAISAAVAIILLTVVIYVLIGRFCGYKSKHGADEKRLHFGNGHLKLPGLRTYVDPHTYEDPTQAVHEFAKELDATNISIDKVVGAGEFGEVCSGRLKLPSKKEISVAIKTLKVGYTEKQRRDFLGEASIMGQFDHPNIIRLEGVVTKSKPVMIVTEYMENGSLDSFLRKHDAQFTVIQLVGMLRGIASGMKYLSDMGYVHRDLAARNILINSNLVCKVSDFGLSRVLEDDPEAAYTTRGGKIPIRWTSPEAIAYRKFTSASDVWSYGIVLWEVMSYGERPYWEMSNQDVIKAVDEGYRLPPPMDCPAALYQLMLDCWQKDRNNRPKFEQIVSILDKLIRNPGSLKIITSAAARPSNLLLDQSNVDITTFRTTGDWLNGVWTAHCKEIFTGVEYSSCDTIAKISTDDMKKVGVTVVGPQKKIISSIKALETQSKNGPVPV
# [7] = target: T1, Ephrin type-A receptor 3 (Homo sapiens); details: at 1 µM
# [8] = target: Ephrin type-A receptor 4 (Homo sapiens) (UniProt P54764); details: at 0.1 µM
# [9] = target: Ephrin type-A receptor 4 (Homo sapiens) (UniProt P54764); details: at 1 µM
# [10] = target: T2, Ephrin type-B receptor 2 (Homo sapiens) (UniProt P29323); details: at 0.1 µM;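 also: reported as mean inhibition of EPHB2, from the GSK PKIS dataset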
# T2 sequence (whole entry): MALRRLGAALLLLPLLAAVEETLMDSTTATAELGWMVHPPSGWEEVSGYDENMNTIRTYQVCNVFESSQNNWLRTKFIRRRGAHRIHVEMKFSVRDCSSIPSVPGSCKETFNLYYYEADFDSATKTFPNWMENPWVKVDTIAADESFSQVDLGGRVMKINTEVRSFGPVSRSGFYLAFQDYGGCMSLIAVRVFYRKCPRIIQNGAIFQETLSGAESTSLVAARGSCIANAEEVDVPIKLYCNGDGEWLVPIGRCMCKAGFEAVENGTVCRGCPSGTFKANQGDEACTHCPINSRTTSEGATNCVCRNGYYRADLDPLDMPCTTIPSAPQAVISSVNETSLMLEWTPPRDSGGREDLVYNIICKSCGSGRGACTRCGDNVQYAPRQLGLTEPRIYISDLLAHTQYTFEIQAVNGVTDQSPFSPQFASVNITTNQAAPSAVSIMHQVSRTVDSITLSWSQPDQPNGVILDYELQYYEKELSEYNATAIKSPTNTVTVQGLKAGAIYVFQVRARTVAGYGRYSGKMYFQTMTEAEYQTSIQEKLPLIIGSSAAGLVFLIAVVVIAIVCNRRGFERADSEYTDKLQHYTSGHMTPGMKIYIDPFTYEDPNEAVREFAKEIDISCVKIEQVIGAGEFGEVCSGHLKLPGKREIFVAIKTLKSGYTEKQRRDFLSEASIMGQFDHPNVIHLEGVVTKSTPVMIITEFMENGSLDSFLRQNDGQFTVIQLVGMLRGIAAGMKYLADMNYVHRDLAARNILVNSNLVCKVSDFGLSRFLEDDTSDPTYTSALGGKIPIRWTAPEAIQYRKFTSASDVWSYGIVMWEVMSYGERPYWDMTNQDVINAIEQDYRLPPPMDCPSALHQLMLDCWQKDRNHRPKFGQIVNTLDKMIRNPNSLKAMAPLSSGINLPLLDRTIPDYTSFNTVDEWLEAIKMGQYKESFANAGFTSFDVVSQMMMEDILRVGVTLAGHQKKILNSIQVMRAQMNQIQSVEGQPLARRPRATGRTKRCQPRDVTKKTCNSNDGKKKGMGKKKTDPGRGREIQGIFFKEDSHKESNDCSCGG
# Sequence of Epidermal growth factor receptor (Homo sapiens), P00533 [T790M] (P00533 whole entry T790M): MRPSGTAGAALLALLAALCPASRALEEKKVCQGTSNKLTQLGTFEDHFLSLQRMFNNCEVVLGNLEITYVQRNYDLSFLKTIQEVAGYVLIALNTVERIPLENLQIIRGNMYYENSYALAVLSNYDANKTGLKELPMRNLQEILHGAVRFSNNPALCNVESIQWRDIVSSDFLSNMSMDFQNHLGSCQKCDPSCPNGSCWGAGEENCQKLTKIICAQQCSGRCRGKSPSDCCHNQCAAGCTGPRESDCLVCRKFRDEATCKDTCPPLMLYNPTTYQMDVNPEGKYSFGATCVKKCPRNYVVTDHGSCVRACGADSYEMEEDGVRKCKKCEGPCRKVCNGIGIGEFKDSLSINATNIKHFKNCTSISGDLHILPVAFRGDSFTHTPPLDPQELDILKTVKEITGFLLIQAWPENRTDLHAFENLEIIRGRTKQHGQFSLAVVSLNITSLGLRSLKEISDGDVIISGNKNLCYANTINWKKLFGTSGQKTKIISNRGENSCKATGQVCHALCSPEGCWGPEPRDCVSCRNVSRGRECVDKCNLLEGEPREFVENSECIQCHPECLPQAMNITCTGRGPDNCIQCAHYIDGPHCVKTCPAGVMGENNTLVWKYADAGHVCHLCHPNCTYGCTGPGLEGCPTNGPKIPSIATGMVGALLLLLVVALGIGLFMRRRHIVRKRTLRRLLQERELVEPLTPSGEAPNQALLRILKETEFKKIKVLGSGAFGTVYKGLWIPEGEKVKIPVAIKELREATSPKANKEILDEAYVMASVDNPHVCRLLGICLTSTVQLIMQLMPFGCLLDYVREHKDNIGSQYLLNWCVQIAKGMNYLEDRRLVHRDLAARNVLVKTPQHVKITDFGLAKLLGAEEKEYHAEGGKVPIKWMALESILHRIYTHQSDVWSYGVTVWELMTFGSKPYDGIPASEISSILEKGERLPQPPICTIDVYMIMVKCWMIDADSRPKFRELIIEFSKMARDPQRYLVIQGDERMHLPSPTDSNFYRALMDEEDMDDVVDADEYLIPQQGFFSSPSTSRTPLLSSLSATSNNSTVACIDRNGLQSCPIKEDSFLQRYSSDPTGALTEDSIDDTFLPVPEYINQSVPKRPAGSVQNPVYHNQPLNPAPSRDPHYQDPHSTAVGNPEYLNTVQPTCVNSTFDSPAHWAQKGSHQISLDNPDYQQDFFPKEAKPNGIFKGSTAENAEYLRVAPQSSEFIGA
# Sequence of Ephrin type-A receptor 2 (Homo sapiens) (P29317 whole entry): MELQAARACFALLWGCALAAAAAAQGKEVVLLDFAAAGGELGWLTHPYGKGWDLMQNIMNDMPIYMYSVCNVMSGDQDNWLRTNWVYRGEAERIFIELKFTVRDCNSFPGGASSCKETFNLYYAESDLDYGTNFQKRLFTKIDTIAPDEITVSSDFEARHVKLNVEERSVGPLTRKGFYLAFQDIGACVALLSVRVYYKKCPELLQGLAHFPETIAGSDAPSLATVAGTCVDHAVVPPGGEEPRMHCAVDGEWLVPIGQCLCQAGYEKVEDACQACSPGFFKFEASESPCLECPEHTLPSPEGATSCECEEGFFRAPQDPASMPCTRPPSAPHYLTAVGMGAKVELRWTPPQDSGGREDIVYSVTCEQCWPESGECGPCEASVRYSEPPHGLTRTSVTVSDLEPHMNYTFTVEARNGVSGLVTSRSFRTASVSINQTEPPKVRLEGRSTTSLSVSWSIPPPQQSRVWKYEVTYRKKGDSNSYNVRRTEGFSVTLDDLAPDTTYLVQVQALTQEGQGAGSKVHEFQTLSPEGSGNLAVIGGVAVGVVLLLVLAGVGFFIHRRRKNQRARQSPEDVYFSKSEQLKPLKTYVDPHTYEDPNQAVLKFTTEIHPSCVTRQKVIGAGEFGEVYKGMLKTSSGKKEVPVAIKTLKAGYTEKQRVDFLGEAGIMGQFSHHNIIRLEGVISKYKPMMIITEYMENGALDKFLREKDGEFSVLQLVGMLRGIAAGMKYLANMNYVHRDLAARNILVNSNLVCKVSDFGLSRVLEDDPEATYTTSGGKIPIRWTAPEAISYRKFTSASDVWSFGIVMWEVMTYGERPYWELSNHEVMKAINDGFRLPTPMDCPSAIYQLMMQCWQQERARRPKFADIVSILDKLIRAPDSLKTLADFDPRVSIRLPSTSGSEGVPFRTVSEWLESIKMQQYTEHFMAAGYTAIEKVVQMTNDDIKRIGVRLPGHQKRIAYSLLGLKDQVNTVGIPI
# Sequence of Epidermal growth factor receptor (Homo sapiens), P00533 [L858R,T790M] (P00533 whole entry T790M/L858R, looked up): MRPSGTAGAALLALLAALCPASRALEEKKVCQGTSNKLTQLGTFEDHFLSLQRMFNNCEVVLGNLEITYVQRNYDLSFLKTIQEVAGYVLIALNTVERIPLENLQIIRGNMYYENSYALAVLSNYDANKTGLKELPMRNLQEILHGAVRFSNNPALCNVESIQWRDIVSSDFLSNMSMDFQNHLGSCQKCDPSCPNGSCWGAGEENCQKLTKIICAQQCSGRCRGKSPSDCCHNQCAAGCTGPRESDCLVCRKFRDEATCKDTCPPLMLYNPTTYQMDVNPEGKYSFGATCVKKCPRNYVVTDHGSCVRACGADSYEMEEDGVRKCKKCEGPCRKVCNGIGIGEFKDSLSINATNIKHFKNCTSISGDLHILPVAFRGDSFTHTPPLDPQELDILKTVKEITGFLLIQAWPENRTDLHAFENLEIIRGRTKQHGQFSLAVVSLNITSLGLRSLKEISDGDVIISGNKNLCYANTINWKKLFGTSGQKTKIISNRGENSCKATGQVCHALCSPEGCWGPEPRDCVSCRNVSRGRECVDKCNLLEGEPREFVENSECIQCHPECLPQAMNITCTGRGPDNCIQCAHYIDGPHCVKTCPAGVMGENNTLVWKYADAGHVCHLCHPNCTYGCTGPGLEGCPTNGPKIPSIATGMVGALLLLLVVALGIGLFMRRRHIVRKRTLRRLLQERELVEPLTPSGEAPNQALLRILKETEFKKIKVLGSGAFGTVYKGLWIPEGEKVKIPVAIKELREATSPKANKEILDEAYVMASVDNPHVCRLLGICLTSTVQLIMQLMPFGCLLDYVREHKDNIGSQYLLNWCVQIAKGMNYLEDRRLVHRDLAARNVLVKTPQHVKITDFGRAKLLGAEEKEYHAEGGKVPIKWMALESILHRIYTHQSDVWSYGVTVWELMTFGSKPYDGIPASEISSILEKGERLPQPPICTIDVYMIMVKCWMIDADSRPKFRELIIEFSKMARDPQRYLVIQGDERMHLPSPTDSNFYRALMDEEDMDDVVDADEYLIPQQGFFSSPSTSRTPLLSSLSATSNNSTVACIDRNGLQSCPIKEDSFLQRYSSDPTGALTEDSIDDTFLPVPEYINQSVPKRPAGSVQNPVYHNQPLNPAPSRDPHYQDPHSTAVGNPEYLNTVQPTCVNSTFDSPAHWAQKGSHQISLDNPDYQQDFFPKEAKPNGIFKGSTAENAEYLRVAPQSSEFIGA
# Sequence of Ephrin type-A receptor 4 (Homo sapiens) (P54764 whole entry): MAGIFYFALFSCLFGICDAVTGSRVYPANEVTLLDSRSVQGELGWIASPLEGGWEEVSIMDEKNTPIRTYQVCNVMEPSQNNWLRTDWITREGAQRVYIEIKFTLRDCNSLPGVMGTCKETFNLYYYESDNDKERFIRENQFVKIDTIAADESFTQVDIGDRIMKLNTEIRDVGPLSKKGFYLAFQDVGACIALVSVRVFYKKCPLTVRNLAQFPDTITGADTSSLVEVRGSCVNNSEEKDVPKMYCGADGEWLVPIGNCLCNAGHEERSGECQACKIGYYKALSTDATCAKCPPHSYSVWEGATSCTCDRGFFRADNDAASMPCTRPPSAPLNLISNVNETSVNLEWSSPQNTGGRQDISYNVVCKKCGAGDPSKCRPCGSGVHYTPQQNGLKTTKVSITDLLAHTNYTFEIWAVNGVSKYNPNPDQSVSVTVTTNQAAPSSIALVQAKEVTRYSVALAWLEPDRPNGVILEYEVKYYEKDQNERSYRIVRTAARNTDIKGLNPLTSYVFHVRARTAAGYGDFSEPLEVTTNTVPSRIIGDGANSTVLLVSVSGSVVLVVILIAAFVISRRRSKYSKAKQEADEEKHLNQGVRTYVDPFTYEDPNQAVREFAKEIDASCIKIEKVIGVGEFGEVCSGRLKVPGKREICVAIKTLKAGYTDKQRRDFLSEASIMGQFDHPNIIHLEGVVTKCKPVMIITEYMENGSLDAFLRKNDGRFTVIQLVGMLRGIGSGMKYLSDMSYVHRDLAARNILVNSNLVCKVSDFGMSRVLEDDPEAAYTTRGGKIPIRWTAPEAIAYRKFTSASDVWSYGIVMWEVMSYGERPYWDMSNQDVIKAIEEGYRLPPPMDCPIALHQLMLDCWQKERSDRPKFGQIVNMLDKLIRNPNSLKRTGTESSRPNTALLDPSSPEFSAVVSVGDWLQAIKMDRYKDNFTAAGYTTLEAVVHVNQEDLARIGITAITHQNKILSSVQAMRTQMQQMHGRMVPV
Structure (SMILES),inhibition [1] [%],inhibition [2] [%],inhibition [3] [%],inhibition [4] [%],inhibition [5] [%],inhibition [6] [%],inhibition [7] [%],inhibition [8] [%],inhibition [9] [%],inhibition [10] [%]
c1ccc(Nc2ncc(-c3ccccc3)o2)cc1,3.42,-0.6,3.56,1.18,0.47,3.55,4.8,7.56,12.1,7.58
C[C@@H](Oc1cc(-n2cnc3ccc(OCC4CCN(C)CC4)cc32)sc1C(N)=O)c1ccccc1C(F)(F)F,1.67,1.72,18.6,-3.67,-3.26,-6.9,-0.01,-6.91,-4.57,-9.54
Oc1cccc(-c2nc(-c3ccccc3)[nH]c2-c2ccncc2)c1,2.55,2.26,4.01,1.93,7.66,7.79,6.42,11.7,32.9,8.8
O=C1Nc2ccc(-c3cccnc3)cc2C1=Cc1cc(Br)c(O)c(Br)c1,0.57,2.96,5.14,2.12,0.76,4.82,3.94,3.36,5.16,7.83
CCS(=O)(=O)c1ccc(OC)c(Nc2nccc(N(C)c3ccc4c(C)n[nH]c4c3)n2)c1,18.8,2.67,4.47,3.32,10.1,4.4,12.2,11.8,45.3,16.4
CN(C)C(=O)O[C@H]1CN[C@H](C#Cc2cc3ncnc(Nc4ccc(OCc5cccc(F)c5)c(Cl)c4)c3s2)C1,,,,-0.69,0.86,2.97,4.79,7.54,8.32,9.47
Cc1ccc(Nc2ccnc(Nc3cccc(C(N)=O)c3)n2)cc1O,14.9,2.53,5.38,1.66,23.3,14.3,33.9,17.1,62.9,8.62
CC(C)c1ccc(Nc2nccc(-c3cnn4ncccc34)n2)cc1,2.45,-0.56,2.24,-0.98,0.28,1.96,4.55,8.08,10.3,7.64
COc1cc(Nc2nccc(-c3cnn4ncccc34)n2)cc(OC)c1,-0.64,2.35,15.8,2.66,24.3,3.17,11.1,9.67,45.3,4.13
Nc1nccc(C#Cc2cncnc2Nc2ccc(OCc3cccc(F)c3)c(Cl)c2)n1,,,,0.65,1.27,1.8,3.27,6.14,-0.84,9.67
CS(=O)(=O)CCNCc1nc(-c2ccc3ncnc(Nc4ccc(OCc5cccc(C(F)(F)F)c5)cc4)c3c2)cs1,-0.12,-2.33,-3.57,1.44,0.05,2.99,3.51,0.66,7.07,0.86
CC(C)c1ccc2c(c1)NC(=O)/C2=N/Nc1ccc(S(N)(=O)=O)cc1,-1.35,-0.97,-2.16,-2,-1.68,-0.36,1.64,3.01,5.06,0.18
CN(C)C(=O)O[C@@H]1CN[C@@H](C#Cc2cc3ncnc(Nc4ccc(OCc5cccc(F)c5)c(Cl)c4)c3s2)C1,,,,-0.17,1.05,5.64,1.99,1.85,-8.34,0.71
CCn1c(-c2nonc2N)nc2c(C#CC(C)(C)O)nc(OCCNC)cc21,1.6,-1.42,0.02,0.18,-0.52,1.69,3.22,4,8.24,8.92
CN(c1ccc(NC(=O)Nc2ccc(OC(F)(F)F)cc2)cc1)c1ccnc(Nc2cccc(S(N)(=O)=O)c2)n1,1.56,2.59,2.24,3.48,35.4,5.58,18.3,9.59,59.8,10.9
Cc1ccc2c(c1)/C(=N/Nc1ccc(S(N)(=O)=O)cc1)C(=O)N2,-3,-4.55,-2.96,1.34,,-0.01,2.43,-0.11,-5.42,-2.4
NC(=O)c1sc(-n2cnc3ccccc32)cc1OCc1ccccc1Br,1.85,2.85,1.45,0.63,0.39,1.18,3.38,6.29,9.89,5.64

Structure (SMILES),inhibition [1] [%],inhibition [2] [%],inhibition [3] [%],inhibition [4] [%],inhibition [5] [%],inhibition [6] [%],inhibition [7] [%],inhibition [8] [%],inhibition [9] [%],inhibition [10] [%]
Cc1cc(Cl)cc2c1NC(=O)C2=NNc1ccc(S(N)(=O)=O)cc1,3.73,-0.55,2.83,1.34,1.02,3.32,2.87,6.66,7.34,4.48
O=C(Nc1ccc(Oc2ccc3[nH]c(NC(=O)c4ccco4)nc3c2)cc1)Nc1cc(C(F)(F)F)ccc1F,-1.32,1.13,0.64,18.8,82.8,4.15,15.9,36.3,86.9,36.1
Cc1ccc(NC(=O)CC2CC2)cc1-c1ccc(C(=O)NCC2CC2)cc1,2.09,0.02,0.35,0.66,1.4,3.45,4.59,8.26,12.9,6.33
COc1cc2ncnc(Nc3ccc(C)c(O)c3)c2cc1OC,31.2,3.9,13.5,2.35,10.6,6.24,16.7,15.9,49.9,11.1
Cc1cc(-c2ccccn2)cc(C)c1/C=C/c1cncc(-c2nn[nH]n2)c1,1.45,-2.34,3.4,0.59,2.96,3.5,4.9,6.16,17.3,5.94
COc1cccc(-n2ncc3c(N/N=C/c4ccc(S(C)(=O)=O)cc4)ncnc32)c1,0.63,0.79,5.78,-3.2,1.45,-2.15,-1.2,7.26,11.7,5.46
N#Cc1cccc(Nc2nccc(-c3cnn4ncccc34)n2)c1,6.4,0.25,9.41,2.26,15,8.11,19.2,13,43.8,15.1
CCS(=O)(=O)c1ccc(OC)c(Nc2ncc(-c3cccc(OC)c3)o2)c1,-0.32,-0.04,0.18,3.67,3.85,5.57,8.5,6.27,12,9.46
CN(C)c1cc2c(Nc3ccc4c(cnn4Cc4ccccc4)c3)ncnc2cn1,,,,0.12,0.17,3.01,3.25,6.93,2.96,2.52
[O-][S+]1CCN(Cc2ccc(-c3ccc4ncnc(Nc5ccc(OCc6ccccc6)c(Cl)c5)c4c3)o2)CC1,,,,-3.15,-2.96,-1.64,-1.69,2.8,3.82,6.04
COC(=O)c1cncc(/C=C/c2c(C)cc(O)cc2C)c1,4.21,0.04,4.09,10.3,40.2,7.42,16.2,19,66.6,15.3
Cc1ccc(C(=O)NC2CC2)cc1-c1ccc2[nH]ncc2c1,-3.14,-2.32,-5.63,-1.76,-1.67,-6.73,-6.53,,-8.91,
COC(=O)Nc1nc2cc(Oc3ccc(NC(=O)Nc4cccc(Br)c4)cc3)ccc2[nH]1,2.61,-0.2,-0.25,28.1,55.2,13,12.4,52.1,76.9,56.7
c1ccc(Cc2nc3ccc(Nc4ncnc5ccccc45)cc3[nH]2)cc1,2.67,1.06,-0.39,1.21,0.81,4.49,4.41,9.01,11.7,8.45
Nc1nccc(-c2c(-c3ccc(F)cc3)nn3cc(C(F)(F)F)ccc23)n1,2.37,-0.45,1.18,0.62,-0.02,0.75,-0.28,2.89,5.34,-9.27
Cc1ccc2c(-c3ccnc(Nc4ccc5c(c4)OCCO5)n3)c(-c3ccc(C(F)(F)F)cc3)nn2n1,1.14,2.01,2.06,2.03,0.72,1.81,0,1.21,3.57,-7.93
CCn1c(-c2nonc2N)nc2ccc(F)cc21,6.26,3.36,6.82,0.18,0.43,4.17,4.99,11.3,15,7.78
